Assay results as given in PubChem BioAssay (EPA / NIEHS).
Some structures have more than one record in an assay (separate samples or runs), and their calls can disagree. Calls of active or inactive are those of the source. The calls were made as follows: active = hit-call score of the fitted dose curve at least 0.9, where 1 is the maximum; inactive = score below 0.9.

What was measured:
[1] = read-out: Transforming growth factor beta 1 (TGFb1), TGFB1 (gene 7040); assay: BSK_KF3CT_TGFb1: BioMAP Diversity Plus: KF3CT Assay for Transforming growth factor beta 1 (TGFb1) Biomarker Activity (AID 2283072); conditions: primary human keratinocytes with fibroblasts; actives raise or lower the signal
Method in brief: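 ELISA quantifies TGF-b1 at 24 h post-dose in a primary human skin co-culture of keratinocytes and fibroblasts, with gain or loss judged against DMSO. Parallel SRB total-protein staining flags overt cytotoxicity.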

[2] = read-out: C-C motif chemokine 2 (Homo sapiens) (UniProt P13500); assay: BSK_KF3CT_MCP1: BioMAP Diversity Plus: KF3CT Assay for Monocyte Chemoattractant Protein 1 (MCP1/CCL2) Biomarker Activity (AID 2283073); conditions: primary human keratinocytes with fibroblasts; actives raise or lower the signal
Method in brief: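 Human keratinocyte–foreskin fibroblast co-culture; MCP-1 measured by ELISA 24 h after dosing. Bidirectional fit vs DMSO; cytotoxicity tracked by SRB total protein in parallel cultures.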

[3] = read-out: Matrix Metallopeptidase 9 (MMP9), MMP9 (gene 4318); assay: BSK_KF3CT_MMP9: BioMAP Diversity Plus: KF3CT Assay for Matrix Metallopeptidase 9 (MMP9) Biomarker Activity (AID 2283074); conditions: primary human keratinocytes with fibroblasts; actives raise or lower the signal;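 as to AC50: MMP9 protein level quantified by ELISA in the co-culture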
Method in brief: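 Values come from bidirectional fitting relative to DMSO of MMP-9 levels, which were measured by ELISA. Measurements were taken 24 h after chemical dosing of a keratinocyte and foreskin fibroblast co-culture.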

[4] = read-out: urokinase plasminogen activator (uPA), PLAU (gene 5328); assay: BSK_KF3CT_uPA: BioMAP Diversity Plus: KF3CT Assay for urokinase plasminogen activator (uPA) Biomarker Activity (AID 2283075); conditions: primary human keratinocytes with fibroblasts; actives raise or lower the signal
Method in brief: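 Values derive from bidirectional fitting against DMSO controls. Keratinocyte/foreskin fibroblast co-cultures received chemical; 24 h later uPA was detected by ELISA, with SRB total-protein staining in parallel wells for overt cytotoxicity.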

CD40, CD40 (gene 958) = assay: BSK_LPS_CD40: BioMAP Diversity Plus: LPS Assay for CD40 Biomarker Activity (AID 2283076); conditions: primary human HUVEC with PBMC; actives raise or lower the signal
Method in brief: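 HUVEC plus PBMC co-culture stimulated with LPS; CD40 quantified by ELISA 24 h after compound dosing. Fitting was bidirectional relative to DMSO. SRB staining of parallel cultures flagged overt cytotoxicity.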

[5] = read-out: E-selectin (Homo sapiens) (UniProt P16581); assay: BSK_LPS_Eselectin: BioMAP Diversity Plus: LPS Assay for Eselectin Biomarker Activity (AID 2283077); conditions: primary human HUVEC with PBMC; actives raise or lower the signal
Method in brief: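 Human umbilical vein endothelial cells co-cultured with PBMC under LPS stimulation; cell-surface E-selectin measured by ELISA 24 h after dosing. Change in either direction versus DMSO, with SRB total-protein staining in parallel cultures for cytotoxicity.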

[6] = read-out: Interleukin-8 (IL8), CXCL8 (gene 3576); assay: BSK_LPS_IL8: BioMAP Diversity Plus: LPS Assay for Interleukin-8 (IL8) Biomarker Activity (AID 2283078); conditions: primary human HUVEC with PBMC; actives raise or lower the signal
Method in brief: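 Human umbilical vein endothelial cells co-cultured with PBMC, LPS-stimulated, exposed to compound for 24 h. IL-8 quantified by ELISA; fitted in both directions against DMSO, with SRB total-protein staining of parallel cultures for cytotoxicity.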

[7] = BSK_LPS_SRB: Viability Assessment in the BioMAP Diversity Plus: LPS Assay (AID 2283079); conditions: primary human HUVEC with PBMC;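 also: total protein by sulforhodamine B absorbance as a cytotoxicity measure; measured one day after compound addition; fitted in both directions against DMSO so loss or gain of signal counts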
Method in brief: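 Co-culture of human umbilical vein endothelial cells and PBMC, read 24 h after dosing. Total protein by 0.1% SRB staining after 10% TCA fixation, absorbance at 560 nm; bidirectional fit against DMSO.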

[8] = read-out: Interleukin-1 alpha (IL1a), IL1A (gene 3552); assay: BSK_LPS_IL1a: BioMAP Diversity Plus: LPS Assay for Interleukin-1 alpha (IL1a) Biomarker Activity (AID 2283080); conditions: primary human HUVEC with PBMC; actives raise or lower the signal
Method in brief: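 Human umbilical vein endothelial cells co-cultured with PBMC and stimulated with LPS; IL-1a measured by ELISA 24 h after dosing. Bidirectional fitting against DMSO; cytotoxicity checked by SRB staining in parallel cultures.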

[9] = read-out: Monocyte Chemoattractant Protein-1 (MCP1), CCL2 (gene 6347); assay: BSK_LPS_MCP1: BioMAP Diversity Plus: LPS Assay for Monocyte Chemoattractant Protein-1 (MCP1) Biomarker Activity (AID 2283081); conditions: primary human HUVEC with PBMC; actives raise or lower the signal;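 as to AC50: secreted MCP-1 protein quantified by ELISA in culture supernatant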
Method in brief: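 Human umbilical vein endothelial cells co-cultured with PBMC, LPS-stimulated; secreted MCP-1 measured by ELISA 24 h after compound addition. Bidirectional curve fitting against DMSO baseline; SRB total-protein staining in parallel cultures for cytotoxicity.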

Measured: AC50

E-selectin (Homo sapiens), sequence (P16581 whole entry, looked up): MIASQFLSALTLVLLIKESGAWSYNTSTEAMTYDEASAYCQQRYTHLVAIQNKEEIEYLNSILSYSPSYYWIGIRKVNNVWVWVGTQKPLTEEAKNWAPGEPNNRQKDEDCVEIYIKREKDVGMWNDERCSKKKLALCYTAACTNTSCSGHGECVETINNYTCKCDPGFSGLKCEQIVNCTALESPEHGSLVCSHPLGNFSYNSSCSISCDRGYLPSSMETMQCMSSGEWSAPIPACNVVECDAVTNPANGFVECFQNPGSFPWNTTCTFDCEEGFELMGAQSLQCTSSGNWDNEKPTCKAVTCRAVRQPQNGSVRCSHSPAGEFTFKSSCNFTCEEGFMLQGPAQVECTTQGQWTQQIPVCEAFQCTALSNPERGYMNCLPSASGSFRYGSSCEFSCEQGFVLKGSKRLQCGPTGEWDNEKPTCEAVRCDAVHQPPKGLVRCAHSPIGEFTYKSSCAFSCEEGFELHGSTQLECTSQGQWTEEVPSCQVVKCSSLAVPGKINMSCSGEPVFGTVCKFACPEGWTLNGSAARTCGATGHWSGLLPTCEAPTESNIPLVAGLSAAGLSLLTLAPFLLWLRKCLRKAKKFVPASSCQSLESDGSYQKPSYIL

CCOP(=S)(OCC)SCn1c(=O)oc2cc(Cl)ccc21
active: CD40, CD40 (gene 958) 16.6 µM | [5] 9.68 µM | [6] 16.9 µM | [7] 31.6 µM | [9] 25.8 µM
inactive: all other assays above

COc1nc(C)nc(NC(=O)NS(=O)(=O)c2ccccc2CCC(F)(F)F)n1
active: [3] 23.7 µM
inactive: [1] | [2] | [3] | [4] | CD40, CD40 (gene 958) | [5] | [6] | [7] | [8] | [9]

CCCCOC(=O)c1ccccc1C(=O)OCCCC
inactive: [1] | [2] | [3] | [4] | CD40, CD40 (gene 958) | [5] | [6] | [7] | [8] | [9]
active: [6] 25.3 µM | [7] 9.66 µM

COc1cnc(OC)n2nc(NS(=O)(=O)c3c(OCC(F)F)cccc3C(F)(F)F)nc12
inactive: [1] | [2] | [3] | [4] | CD40, CD40 (gene 958) | [5] | [6] | [7] | [8] | [9]
active: [4] 29.6 µM | [6] 0.0793 µM

COc1ccc(C(c2ccc(OC)cc2)C(Cl)(Cl)Cl)cc1
active: [3] 12.7 µM | CD40, CD40 (gene 958) 23.3 µM | [5] 27.5 µM | [6] 25 µM | [7] 20 µM | [8] 32.5 µM | [9] 29.7 µM
inactive: [1] | [2] | [4]

C=CCC1=C(C)[C@@H](OC(=O)[C@@H]2[C@@H](C=C(C)C)C2(C)C)CC1=O
active: [3] 32.6 µM | CD40, CD40 (gene 958) 29.2 µM | [5] 32.4 µM | [6] 26.3 µM | [7] 36.2 µM | [8] 32.3 µM | [9] 32.1 µM
inactive: [1] | [2] | [4]

COC(=O)c1ccccc1C(=O)OC
inactive: all assays above

CCCCNC(=O)n1c(NC(=O)OC)nc2ccccc21
active: [7] 7.48 µM
inactive: all other assays above

CCOc1cc(Oc2ccc(C(F)(F)F)cc2Cl)ccc1[N+](=O)[O-]
active: [6] 11 µM | [7] 9.65 µM
inactive: all other assays above

COc1nc(C)nc(NC(=O)NS(=O)(=O)c2ccccc2Cl)n1
inactive: all assays above

CS/C(C)=N/OC(=O)N(C)SN(C)C(=O)O/N=C(\C)SC
active: [1] 13.3 µM | [2] 12.6 µM | [3] 17.1 µM | [4] 16.9 µM | CD40, CD40 (gene 958) 15.8 µM | [5] 34.7 µM | [6] 30.8 µM | [7] 29.8 µM | [8] 15.6 µM | [9] 29.9 µM

CON(C)C(=O)Nc1ccc(Cl)c(Cl)c1
inactive: all assays above

COC(=O)N(OC)c1ccccc1COc1ccn(-c2ccc(Cl)cc2)n1
inactive: [1] | [4] | [8]
active: [2] 2.56 µM | [3] 3.97 µM | CD40, CD40 (gene 958) 20 µM | [5] 6.89 µM | [6] 3.97 µM | [7] 10.1 µM | [9] 9.04 µM

O=C(Nc1ccccc1)Nc1ccnc(Cl)c1
active: [6] 15 µM | [9] 9.85 µM
inactive: all other assays above
